PubChem BioAssay AID540308 (The Scripps Research Institute Molecular Screening Center, 2011)
Screen size: about 360,000 compounds; about 3,500 (0.97%) were called active. Many of the other results were omitted from the sample, so actives are more common in it than they were. Unmarked numbers belong to inactive results.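 How the source made its calls: active means activation above a per-plate cutoff, the mean activation of sample wells on that plate plus 3 SD (cut at about 8% in these data); inactive means the rest.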

The molecules below were run against Melanocortin receptor 4 (Homo sapiens) (UniProt P32245) (assay: MC4R agonists recruiting beta-arrestin, primary screen, cell-based, luminescence, agonist arm of biased-ligand search (AID 540308)). Settings: U2OS MC4R beta-arrestin complementation, at 8.9 µM, stronger effect = higher value, percent of melanotan II response, DMSO zero.
Sequence of Melanocortin receptor 4 (Homo sapiens) (P32245 whole entry, looked up): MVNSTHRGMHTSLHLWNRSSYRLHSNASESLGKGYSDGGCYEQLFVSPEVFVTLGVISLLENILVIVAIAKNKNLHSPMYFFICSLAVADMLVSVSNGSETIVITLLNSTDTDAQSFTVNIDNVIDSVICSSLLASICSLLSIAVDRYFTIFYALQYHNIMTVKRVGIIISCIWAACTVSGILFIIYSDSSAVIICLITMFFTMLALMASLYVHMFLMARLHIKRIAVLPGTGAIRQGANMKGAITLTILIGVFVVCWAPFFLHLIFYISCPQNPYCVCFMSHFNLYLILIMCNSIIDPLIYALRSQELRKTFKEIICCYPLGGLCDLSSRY

SMILES | activation
COc1ccc(NC(=O)C2Cc3c(-c4cccc(NC(C)=O)c4)ccnc3O2)cc1OC (centres undefined) | -0.44%
Cc1cc2nc(SCCN3CCOCC3)[nH]c2cc1C | 3.6%
CC1(C(=O)Nc2cccnc2)Cc2c(-c3ccccc3)ccnc2O1 (centres undefined) | -1.27%
CCc1ccc(Nc2ncc3c(n2)CC(c2ccco2)CC3=O)cc1 (centres undefined) | 9.92% (active)
CC(=O)Nc1cnc(-c2ccc(O)cc2C)cn1 | -2.1%
OC(c1ccc(Cl)c(F)c1)c1ncc(-c2ccccc2Cl)[nH]1 (centres undefined) | 5.44%
Cc1ccc(F)c(NC(=O)CCOc2ccccc2C)c1 | -0.86%
CCCCOC(=O)c1[nH]c(C)c(C(=O)OC)c1C | -0.04%
CCc1nc2ccc(C(=O)NC3CCN(Cc4ccccc4)CC3)cn2c1N(CC)CCOC | 4.51%
CCc1nc2c(OCCC3CCCCC3)cccn2c1N(C)C(=O)c1ccco1 | 1.25%
Cc1nc(-c2nnc(SCC(=O)Nc3cc(C(F)(F)F)cc(C(F)(F)F)c3)n2C)cs1 | 10.2% (active)
N#CC(=C1SC=CS1)c1nc(-c2ccccc2)cs1 | 30.3% (active)
CCc1ccc(CNC(=O)C2CCN(c3nnc(C)c4c(C)n(-c5ccc(C)cc5)nc34)CC2)cc1 | 26.2% (active)
CCCOC(=O)c1[nH]c2c(c1C)C(=O)CC(c1cccs1)C2 (centres undefined) | -0.13%
CN(C)CCCOc1ccc(-c2ccc3nccn3c2)cn1 | -1.74%
COc1ccc(-c2noc(C(C)NS(=O)(=O)c3ccc(NC(C)=O)cc3)n2)cc1 (centres undefined) | -3.52%
O=C(N[C@@H](Cc1ccccc1)C(=O)OCc1ccccc1)c1nc[nH]c1C(=O)N[C@@H](Cc1ccccc1)C(=O)OCc1ccccc1 | 0.69%
CCOCc1nnc(NC(=O)CSc2ccc(C)cc2)s1 | -1.16%
CCC(=O)N1CCCC1(C)C(=O)Nc1ccc2c(c1)CCN2C(C)=O (centres undefined) | -1.65%
Cc1ccc(C(=O)NC(=S)Nc2ccc(N3CCOCC3)cc2)cc1 | -0.72%
CSCCC(Nc1ccc(S(=O)(=O)N2CCOCC2)cc1[N+](=O)[O-])C(=O)OCC(=O)N(C(C)C)C(C)C (centres undefined) | -3.39%
CC(=O)c1ccc(Nc2nc(C(N)c3ccccc3)cs2)cc1 (centres undefined) | 1.43%
O=C(Nc1ccon1)c1nc[nH]c1C(=O)NCc1ccccc1 | -0.8%

SMILES | activation
O=C(Cc1ccc(-c2ccccc2)cc1)NC(c1ccccc1)c1ccccc1 | 9.56% (active)
CCc1ccc(OC2(C)CCN(CCOc3ccc(C)cc3)C2)cc1 (centres undefined) | 3.54%
O=C(CSc1ccccc1)Nc1nnc(/C=C/c2ccccc2)s1 | 10.9% (active)
Cc1ccc([C@H]2C[C@H](O)[C@@H](n3cc(COC(=O)c4ccccc4)nn3)CN2C(=O)C2CCCCC2)cc1 | 9.82% (active)
CCc1nc2ccc(C(=O)NCCNC(C)=O)cn2c1N(CC)Cc1cccc(Br)c1 | -0.75%
CCOC(=O)C1CCCN(C(=O)c2ccc(N(C)C)cc2)CC1 (centres undefined) | -0.51%
CCCNC(=O)C1(C)CCN(C(=O)c2ccc(F)cc2Cl)C1 (centres undefined) | 0.56%
O=C(O)c1ccc(/C=N/NC(=S)NCc2ccccc2)cc1 | 0.6%
CC(=O)Nc1ccc(OC(=O)COc2ccc(Br)cc2)cc1 | -0.49%
COc1ccc(C(=O)OCC(=O)NCCCc2ccccc2)cc1OC | 1.24%
CCCCc1ccc(S(=O)(=O)NC(=O)C2(C)CCN2C(=O)c2c(C)noc2C)cc1 (centres undefined) | -2.14%
CN(C)CCN(C(=O)C1=COCCO1)c1nc2ccc(Cl)cc2s1 | 1.13%
O=C(CN1CCOCC1)N/N=C/c1ccc(-c2ccc(Br)cc2)o1 | -3.54%
CCc1nc2c(OCC(=O)C(C)(C)C)cccn2c1N(C)C(=O)c1ccccc1F | -1.02%
CCN(CC)c1ccc(C(=O)N/N=C/c2ccc(N3CCOCC3)cc2)cc1 | 26.7% (active)
CCc1nc2ccc(C(=O)N3CCN(S(=O)(=O)CC)CC3)cn2c1N(C=O)CCC(C)C | -1.41%
Cc1noc(C)c1C(=O)N1CCC1(C)C(=O)NS(=O)(=O)c1ccc(C#N)cc1 (centres undefined) | -1.23%
CCNC(=O)C1(C)CCCN(Cc2noc(-c3ccccc3OC)n2)C1 (centres undefined) | 0.8%
CC(C)Nc1ncnc2c1ncn2[C@H]1CN(Cc2ccncc2)C[C@@H](CO)O1 | 2.39%
CC(=O)Nc1cccc(-c2ccnc3c2CC(C)(C(=O)NCc2ccco2)O3)c1 (centres undefined) | 0.36%
O=C(Nc1sc2c(c1-c1nc3ccccc3[nH]1)CCCC2)C1CC1 | 14.1% (active)
CSc1ccc(CN2CCC2(C)C(=O)Nc2ccc(C)c(O)c2)cc1 (centres undefined) | -0.16%
Cc1cccc(NC(=S)Nc2ccc(Cl)c(Cl)c2)c1 | 8.62% (active)

SMILES | activation
CCNC(=O)C1CCCN(C(=O)c2cc(F)ccc2C)CC1 (centres undefined) | 1.6%
CCNC(=O)C1(C)CCN(C(=O)c2ccccc2)C1 (centres undefined) | 1.33%
Cc1ccc(C2(C(F)(F)F)N=C3Sc4cc(C)cc(C)c4N3C(=O)N2)cc1 (centres undefined) | -0.99%
C=CCn1c(CNC(=O)c2ccco2)nnc1SCC(=O)c1ccc(OC)cc1 | -1.26%
C[C@H](NC(=O)[C@@H]1Cc2ccccc2CN1C(=O)OC(C)(C)C)C(=O)NC1CCCC1 | -3.11%
CC(=O)NC(c1ccccc1)c1nc(-c2cccc(C(C)C)c2)cs1 (centres undefined) | -1.73%
CCN(CC)c1ncnc2c1ncn2[C@H]1CN(Cc2cccs2)C[C@@H](CO)O1 | 0.8%
COc1ccc(S(=O)(=O)N2CCC(C(=O)OCC(=O)c3ccccc3)CC2)cc1[N+](=O)[O-] | 31.7% (active)
CC(C)(C)OC(=O)N1CCC(NC(=O)c2[nH]cnc2C(=O)N[C@@H](Cc2ccccc2)C(=O)OCc2ccccc2)CC1 | 17.8% (active)
O=C(NCc1cccnc1)c1cc(C2CCCN(C(=O)C3CCCCC3)C2)on1 (centres undefined) | 0.25%
O=C(OCc1cn(-c2ccc(Cl)c(Cl)c2)nn1)c1ccccc1Cl | 16.5% (active)
COc1ccc(OCC(=O)Nc2ccc(N3CCC(C)CC3)cc2)cc1 | 10.2% (active)
Cc1ccc(S(=O)(=O)N/N=C\c2cc3c(cc2[N+](=O)[O-])OCO3)cc1 | -2.43%
Cc1ccc(C(NC(=O)C2CCN(CCOc3ccc(Cl)cc3Cl)CC2)c2ccccn2)cc1 (centres undefined) | 4.91%
CCc1nc2ccc(C(=O)Nc3cc(-c4ccccc4)ccc3OC)cn2c1N(CC)CC(=O)N(C)C | 1.77%
Cc1ccc(-n2cc3ccc([N+](=O)[O-])cc3n2)cc1 | 16.1% (active)
COc1cccc(NC(=O)CN(C)C(C)C(=O)Nc2ccc(C#N)cc2)c1 (centres undefined) | -2.21%
CCOC(=O)C1=C(CN2CCc3ccccc32)NC(=O)NC1c1ccc(Cl)cc1 (centres undefined) | 6.41%
Clc1ccc(-c2cccc3nccn23)cc1 | -0.44%
CC(c1ccco1)N(C(=O)Nc1ccccc1)C1CCCCC1 (centres undefined) | -3.36%
COc1ccc(CNC(=O)c2ccc(-c3cccnc3)c3ccoc23)cc1OC | 1.26%
CCCNC(=O)C1(C)CCN(C(=O)c2ccccc2OC(F)(F)F)C1 (centres undefined) | 0.4%
Cc1noc(C)c1-c1ccc(C(=O)NCc2ccncc2)c2occc12 | -0.03%

SMILES | activation
CCOC(=O)N/N=C/c1cn(Cc2ccccc2Cl)c2ccccc12 | -2.13%
COc1cccc(CN2CCC(C(=O)NC(c3ccc4c(c3)OCO4)c3ccccn3)CC2)c1 (centres undefined) | -1.26%
COc1ccccc1N1CCN(c2ncnc3sc(C)c(-c4ccccc4)c23)CC1 | 2.5%
COc1cc2ccccc2cc1C(=O)Nc1ccncc1 | -0.89%
COc1ccc(-n2nnnc2SCC(=O)NCc2cccs2)cc1 | -3.21%
CCn1c(CNC(=O)c2ccco2)nnc1SCC(=O)Nc1cccc(F)c1 | 2.05%
CN1CCN(c2ncc3c(n2)CC(c2ccccc2F)CC3=O)CC1 (centres undefined) | -1.94%
Cc1ccc(CNC(=O)Nc2nnc([C@H]3C[C@H](O)[C@@H](CO)O3)s2)cc1 | -0.78%
CCOc1ccc(NC(=O)COc2ccc(C(=O)N3CCC(C(N)=O)CC3)cc2OC)cc1 | -1.74%
CCOC(=O)N1CCN(c2c(NCCN3CCN(c4ccccc4F)CC3)c(=O)c2=O)CC1 | -0.12%
S=C(Nc1ccccc1)Nc1ccc2ccccc2c1 | 0.79%
O=C(NCc1cccnc1)c1ccc2nc([C@@H]3O[C@H](CO)[C@H](O)[C@H](O)[C@H]3O)[nH]c2c1 | -1.52%
CC1(C(=O)NS(=O)(=O)c2ccccc2Cl)CCN1C(=O)c1cccc(F)c1 (centres undefined) | -0.15%
CS(=O)(=O)/C(C#N)=C/c1cccn1S(=O)(=O)c1ccc([N+](=O)[O-])cc1 | -0.77%
COc1ccc(NC(=O)C2(C)Cc3c(-c4cccc(NC(C)=O)c4)ccnc3O2)cc1OC (centres undefined) | -2.08%
COc1ccc(CC(N)c2csc(NC(=O)Cc3ccccc3)n2)cc1 (centres undefined) | -0.85%
O=C(O)c1cscn1 | -0.73%
COc1cc(C(O)c2nc(-c3cccc(C(=O)O)c3)cs2)ccc1F (centres undefined) | -1.9%
CC(C)CNC(=O)C1(C)CCCN1C(=O)CSc1ccccc1 (centres undefined) | -1.48%
O=C(Nc1ccccc1)c1ccccc1Br | 0.3%
